The results in this text go back to PubChem BioAssay AID504332 (National Center for Advancing Translational Sciences (NCATS), 2011).

The structures appear in SMILES notation. In all, about 350,000 compounds went through this assay and about 31,000 (8.9%) were called active. Where a call stands in place of a potency, no number is given. Roughly 15% stayed inconclusive and do not appear here. Only a selection was taken, and actives are over-represented in it overall. Values without a mark were called inactive. Calls follow the shape of the dose curve; as a rule, active = well fitted inhibition curve with a large enough effect; inconclusive = small, poorly fitted or top-dose-only effect; inactive = no such curve, though single readings can be large or run the other way.
Potency is read from the fitted curve at half-maximal effect.

Sequence of Histone-lysine N-methyltransferase EHMT2 (Homo sapiens) (Q96KQ7 913-1193 limits assumed): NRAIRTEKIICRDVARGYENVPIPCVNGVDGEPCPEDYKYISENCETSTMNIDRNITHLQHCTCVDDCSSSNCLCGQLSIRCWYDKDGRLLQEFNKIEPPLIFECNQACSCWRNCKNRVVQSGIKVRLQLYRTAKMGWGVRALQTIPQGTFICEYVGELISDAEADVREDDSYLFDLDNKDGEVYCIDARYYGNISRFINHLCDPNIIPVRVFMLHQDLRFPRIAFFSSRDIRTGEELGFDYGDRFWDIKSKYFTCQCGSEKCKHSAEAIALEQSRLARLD

The test deals with Histone-lysine N-methyltransferase EHMT2 (Homo sapiens) (UniProt Q96KQ7). In words: qHTS Assay for Inhibitors of Histone Lysine Methyltransferase G9a. Also: nearly all actives have a fitted effect of over 75% in size. To be noted: G9a H3K9 monomethylation, AlphaScreen, 2 h; series mostly up to 59 µM. In short, it runs like this:
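Using a bead-based AlphaScreen, monomethylated H3K9 product from 2 h room-temperature reactions (G9a 20 nM, peptide 500 nM, SAM 20 uM) was detected with 0.5 ug/mL rabbit anti-H3K9me1 antibody.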
In general terms: In qHTS, concentration-response curves come from the screen itself.
Take `Cn1c(=N)n(CC(O)c2ccccc2)c2ccccc21` (stereo not drawn): the Potency result is “inactive”. The same measure, in the same setting: under `CCc1ccc(NC(=O)CCCc2nnc3n(CCCOC)c(=O)c4sccc4n23)cc1` stands “inactive”; under `O=S(=O)(Nc1ccc2nc(-c3cccc(Cl)c3)oc2c1)c1ccccc1`, “inactive”; under `Cc1ccccc1OCC(=O)NNC(=O)c1ccc(-n2cncn2)c([N+](=O)[O-])c1`, “inactive”. Still for that read-out and setting: under `CCOC(=O)N1CCN(C(=O)C2CCN(Cc3ccc(OC)cc3OC)CC2)CC1` stands 7.94 µM (active); under `COc1ccccc1-n1ccnc(SCC(=O)NC2CCCCC2)c1=O`, “inactive”; under `CCCCc1nc2cc(C(=O)NCCc3cnn(C)c3)ccc2o1`, “inactive”.

Consider `CC(=O)N(OCc1ccc(OC(C)C)c(Cl)c1)C(C)=O`, for which the activity, negative = inhibition was -0.368% [at 102 µM]. With `Cc1cc(Cl)c2oc(C(=O)N(C)C(C)c3ccccn3)c(C)c2c1` (stereo not drawn), the Potency result is “inactive”.

For `COc1ccc(CNC(=O)CNC(=O)c2sc3ccccc3c2Cl)cc1OC`, the activity, negative = inhibition was -4.28% [at 102 µM]. Regarding `Cc1nc2ccc(C(=O)N/N=C/c3ccc(O)cc3)cc2[nH]1`, the Potency is 79.4 µM (active). The same measure, in the same setting: to `CCc1nnc(NC(=O)c2c(O)c3c([nH]c2=O)CCCC3)s1` belongs “inactive”; to `O=C(C(=O)N1CCc2ccccc2C1)N1CCc2ccccc2C1`, “inactive”.

On to `Nc1ccc(OCC(O)C[n+]2ccc(CCS(=O)(=O)[O-])cc2)cc1` (stereo not drawn), for which the Potency was 39.8 µM (active). On the same count and under the same terms, to `O=C(CN1C(=O)COc2ccc(S(=O)(=O)N3CCCCCC3)cc21)N1CCN(c2cccc(C(F)(F)F)c2)CC1` belongs “inactive”. On to `Cc1nc2ccc(S(=O)(=O)NC(C(=O)NCc3ccccc3Cl)C(C)C)cc2s1` (stereo not drawn), for which the Potency result is “inactive”. As to `CN(C)c1ccc(C(CNC(=O)c2ccc(F)cc2)c2c[nH]c3ccccc23)cc1` (stereo not drawn), the Potency is 10 µM (active). Consider `O=C(NCCc1ccccc1)C1CCN(S(=O)(=O)c2ccc(Br)s2)CC1`, for which the activity, negative = inhibition was 2.02% [at 102 µM]. As to `COc1cc(NC(=S)NCc2ccco2)c(OC)cc1Cl`, the Potency was 50.1 µM (active). On to `CN(C)c1nc(NN)nc(Nc2ccc(F)cc2)n1`, for which the activity, negative = inhibition was 5.01% [at 102 µM].

As to `O=C(N/N=C\C1CC=CCC1)c1ccc(Br)o1` (stereo not drawn), the Potency result is “inactive”. The same measure, in the same setting: to `COc1ccc(CNC(=O)C(C)n2nc(C)c3c(C)n(-c4ccccc4)nc3c2=O)c(OC)c1` (stereo not drawn) belongs “inactive”. As to `COc1cccc(CNCCSc2nnnn2C)c1OCc1ccccc1Cl`, the Potency result was “inactive”. With `CCCn1ccc2c(OCC(=O)NCc3ccc(F)cc3)cccc2c1=O`, the Potency result was “inactive”. Same read-out and setting: under `CCCn1c(NCc2ccccc2F)nc2ccccc21` stands “inactive”; under `CC1CCN(CCC(=O)Nc2ccccc2)CC1`, “inactive”. For `CC(C)(CNC(=O)CNC(=O)C1CCCCC1)N1CCOCC1`, the activity, negative = inhibition is -2.59% [at 12.7 µM].

With `CCCCNC(=O)c1ccc(-n2c(=S)[nH]c3ccccc3c2=O)cc1`, the Potency entry was “inactive”.

On to `CC1CCCN(S(=O)(=O)c2ccc3[nH]c(=O)cc(C(=O)NCCc4ccc(Cl)cc4)c3c2)C1` (stereo not drawn), for which the Potency entry is “inactive”. On the same count and under the same terms, to `c1ccc(Cc2ccc(OCCn3ccnc3)cc2)cc1` belongs “inactive”.

Turning to `N/C(=N\OS(=O)(=O)c1cccc([N+](=O)[O-])c1)c1ccncc1`, the Potency was 10 µM (active).

Take `COc1ccccc1CNS(=O)(=O)c1ccc(C)cc1`: the Potency result was “inactive”. Turning to `O=C(Cn1cc(SCc2ccccc2)c2ccccc21)N1CCCCC1`, the Potency entry was “inactive”.

For the compound `O=C(Cn1c(=O)n(-c2ccc(F)cc2)c(=O)c2sc3ccccc3c21)NC1CCCC1`, the Potency entry is “inactive”.

In the case of `CN(Cc1cccc2ncccc12)C(=O)CC1C(=O)NCCN1Cc1ccc(F)cc1` (stereo not drawn), the Potency was 44.7 µM (active). On the same count and under the same terms, under `O=C(CSc1nc2nccnc2c(=O)n1Cc1cccs1)Nc1ccccc1F` stands “inactive”; under `O=C(Nc1cccc(F)c1)NC1CCCc2ccccc21` (stereo not drawn), “inactive”; under `COc1cccc(C2c3[nH]c4ccccc4c3CCN2Cc2cccc(C)n2)c1` (stereo not drawn), 44.7 µM (active).

In the case of `Cc1cc(C(=O)O)ccc1[N+](=O)[O-]`, the activity, negative = inhibition was 3.38% [at 0.501 µM].

In the case of `CCN(CC)CCN(C(=O)c1ccc(N2C(=O)CCC2=O)cc1)c1nc2cc3c(cc2s1)OCO3`, the Potency is 35.5 µM (active). For `Cc1ccccc1C1=NC(C(F)(F)F)(C(F)(F)F)c2c(n(-c3ccc(F)cc3)c(=O)[nH]c2=O)N1`, the Potency entry is “inactive”.

As to `Cc1ccc(C)c(Oc2c(C(F)(F)F)oc3c(CN4CCN(C)CC4)c(O)ccc3c2=O)c1`, the Potency result is “inactive”.

As to `COc1ccc2c(c1)C=C(C(=O)NCc1cc(Br)ccc1OC)CO2`, the Potency result is “inactive”. With `COc1ccc(Cn2ccnc2SCC(=O)NCc2ccco2)cc1`, the Potency result was “inactive”. Take `COc1ccc(S(=O)(=O)NCc2cccnc2)cc1NC(=O)c1ccc(C)cc1`: the Potency result is “inactive”. As to `Oc1ccc(-c2[nH]ncc2-c2nc3ccccc3s2)c(O)c1`, the Potency entry was “inactive”. Same read-out and setting: under `COc1ccc(-n2c(SCC(N)=O)nc3c(oc4ccccc43)c2=O)cc1` stands “inactive”; under `Cc1nc(-c2ccc([N+](=O)[O-])cc2)c(-c2ccccc2)o1`, 15.8 µM (active). For `O=C(CCc1nc2sc3c(c2c(=O)[nH]1)CCCC3)NCC(=O)Nc1ccccc1Br`, the activity, negative = inhibition is -4.82% [at 12.7 µM].

As to `CCN(CC(=O)NCc1ccc(Cl)cc1)C(=O)CSc1ccccc1`, the activity, negative = inhibition was -1.68% [at 12.7 µM]. In the case of `CCN1C(=O)[C@@H]2[C@@H](c3ccc(-c4ccccc4)cc3)N3CCCC[C@@]3(C(=O)OC)[C@@H]2C1=O`, the activity, negative = inhibition is -6.56% [at 2.33 µM]. As for `COc1ccccc1C(=O)Nc1ccc(C)c(S(=O)(=O)N2CCCCC2)c1`, the Potency result was “inactive”.

Regarding `Cc1ccc(-c2cc(C(=O)NC3CCN(Cc4ccccc4)CC3)c3ccccc3n2)cc1`, the Potency entry is “inactive”. On the same count and under the same terms, to `CCOc1ccc(NC(=O)CN2CCN(CC(=O)Nc3ccc(OC)cc3)CC2)cc1` belongs “inactive”; to `COC(=O)C(=Nc1ccccc1)/C(C(=O)C(=O)N(C)c1ccccc1)=C(\O)c1ccc(Cl)cc1`, 20 µM (active). On the same count and under the same terms, to `O=C(NCCN1C(=O)C2C3C=CC(C3)C2C1=O)Nc1ccccn1` (stereo not drawn) belongs “inactive”; to `Cc1ccc(N2CC(NC(=O)Cc3cccs3)CC2=O)cc1` (stereo not drawn), “inactive”; to `Cc1ccccc1-c1ccc(C(=O)O)s1`, “inactive”.
